The results in this text go back to PubChem BioAssay (NCI).

Some test systems named below: SR leukemia; RPMI-8226 leukemia; OVCAR-8 ovarian; OVCAR-5 ovarian; OVCAR-4 ovarian; IGROV1 ovarian; OVCAR-3 ovarian; HS 578T breast; NCI/ADR-RES ovarian; T-47D breast; BT-549 breast; MDA-MB-435 melanoma; SW-620 colon; MCF7 breast; HCT-116 colon; HCC-2998 colon; KM12 colon; SK-OV-3 ovarian.
Holding throughout (experiment): NCI-60 one-dose screen, 48 h (100 = growth as untreated, 0 = no growth, -100 = all killed)
What all share (conditions): 10 µM unless noted

SMILES strings stand for the structures. About 83,000 compounds went through this panel and 20% of them were active in at least one assay; those are over-represented in the sample as a whole.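 Values shown are percent growth following 48 h exposure of cells in 96-well plates to a single concentration of compound; below 10 was considered active.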 Values without a mark were called inactive. Activity calls are given as the source filed them.

Take `Cc1ccc2c(n1)C(=O)C(Oc1ccc(F)cc1)=CC2=O`: the growth was 64.6% in the assay on SR leukemia; 43.4% in the assay with RPMI-8226 leukemia; 87% in the assay on OVCAR-8 ovarian; 111% with OVCAR-5 ovarian; 96.6% with OVCAR-4 ovarian; 109% in the assay on IGROV1 ovarian. Further, the growth is 73.2% in the assay with OVCAR-3 ovarian; 105% in the assay with HS 578T breast; 97.1% with NCI/ADR-RES ovarian; 40% with T-47D breast; 85.4% in the assay on BT-549 breast; 101% in the assay on MDA-MB-435 melanoma. The growth was 84.7% in the assay with SW-620 colon; 81.1% in the assay with MCF7 breast; 90.8% in the assay with HCT-116 colon; 108% in the assay on HCC-2998 colon; 101% with KM12 colon.

Regarding `CCCN1CCN(c2ccc3nc(-c4ccc5nc(-c6ccc(OCC)c(OCC)c6)[nH]c5c4)[nH]c3c2)CC1`, the growth in the assay with SR leukemia was 20.9%; in the assay with RPMI-8226 leukemia it was -18.9% (active); in the assay with OVCAR-8 ovarian, -11% (active); with OVCAR-5 ovarian it was -15.2% (active); in the assay on OVCAR-4 ovarian, -59.9% (active); with IGROV1 ovarian, -13.2% (active). Also, the growth with OVCAR-3 ovarian was -63.7% (active); in the assay on HS 578T breast, -37.2% (active); in the assay on NCI/ADR-RES ovarian it was 79.4%; with T-47D breast, 10.7%; in the assay with BT-549 breast, -64% (active); in the assay with MDA-MB-435 melanoma, -88.2% (active). Moreover, the growth with SW-620 colon was -65.9% (active); in the assay on MCF7 breast, -59.5% (active); in the assay with HCT-116 colon, -83.4% (active); with HCC-2998 colon, -79.5% (active); in the assay on KM12 colon, -54.8% (active).

As to `O=C(NC(=S)Nc1ccc(-c2nc3ccccc3[nH]2)cc1)c1ccc2ccccc2c1`, the growth with SR leukemia is 5.49% (active); in the assay on RPMI-8226 leukemia, -6.21% (active); in the assay with OVCAR-8 ovarian, 28.8%; in the assay on OVCAR-5 ovarian it was 56.5%; in the assay on OVCAR-4 ovarian it was -18.7% (active); in the assay on IGROV1 ovarian, 52.2%. The growth in the assay with OVCAR-3 ovarian was -45.2% (active); with HS 578T breast, 11.3%; in the assay on NCI/ADR-RES ovarian it was 28.8%; in the assay on T-47D breast, 18.5%; with BT-549 breast it was 4.76% (active); in the assay with MDA-MB-435 melanoma, 22.6%. Moreover, the growth in the assay with SW-620 colon is 34.2%; in the assay on MCF7 breast, 36.4%; in the assay on HCT-116 colon, 3.95% (active); in the assay with HCC-2998 colon, 66.2%; in the assay with KM12 colon, 31.3%.

Regarding `COc1cc2ccccc2cc1C(=O)NC(=S)Nc1ccc(-c2nc3ccccc3[nH]2)cc1`, the growth is 28.3% in the assay with SR leukemia; 71.5% in the assay on RPMI-8226 leukemia; 93.1% in the assay on OVCAR-8 ovarian; 103% with OVCAR-5 ovarian; -35.9% (active) in the assay on OVCAR-4 ovarian; 83.2% in the assay with IGROV1 ovarian. The growth with OVCAR-3 ovarian is 55%; in the assay with HS 578T breast it was 30.7%; with NCI/ADR-RES ovarian it was 59.4%; with T-47D breast it was 76.9%; in the assay with BT-549 breast, 45.6%; with MDA-MB-435 melanoma it was 80.2%. Also, the growth with SW-620 colon is 80.5%; in the assay on MCF7 breast, 59%; with HCT-116 colon, 82%; in the assay on HCC-2998 colon it was 96.3%; in the assay on KM12 colon, 68.2%.

Take `CCCCN1CCN(c2ccc3nc(-c4ccc5nc(-c6ccc(OCC)c(OCC)c6)[nH]c5c4)[nH]c3c2)CC1`: the growth with SR leukemia was 14.3%; in the assay on RPMI-8226 leukemia, -25.4% (active); with OVCAR-8 ovarian, -11.9% (active); in the assay with OVCAR-5 ovarian, 37.7%; in the assay with OVCAR-4 ovarian, -77.4% (active); with IGROV1 ovarian, 15.1%. Further, the growth in the assay on OVCAR-3 ovarian is -87.3% (active); in the assay with HS 578T breast it was 35.2%; with NCI/ADR-RES ovarian, 73%; in the assay on T-47D breast it was 39.9%; in the assay on BT-549 breast, -23% (active); in the assay with MDA-MB-435 melanoma, -41.2% (active). The growth in the assay with SW-620 colon is -80.3% (active); in the assay with MCF7 breast, -69.6% (active); in the assay with HCT-116 colon, -79.7% (active); in the assay on HCC-2998 colon it was -80.4% (active); in the assay on KM12 colon, -65.6% (active).

For the compound `CCCN1CCN(c2ccc3nc(-c4ccc5nc(-c6cc(OC)c(OC)c(OC)c6)[nH]c5c4)[nH]c3c2)CC1`, the growth is 34.6% in the assay on SR leukemia; 95.3% with RPMI-8226 leukemia; 75.5% in the assay on OVCAR-8 ovarian; 116% in the assay on OVCAR-5 ovarian; 89.9% in the assay on OVCAR-4 ovarian; 101% in the assay with IGROV1 ovarian. For the same compound, the growth with OVCAR-3 ovarian was 76.9%; in the assay on HS 578T breast it was 54.1%; with NCI/ADR-RES ovarian it was 100%; in the assay on T-47D breast, 65.9%; in the assay on BT-549 breast, 83.2%; with MDA-MB-435 melanoma it was 55.1%. The growth was 75.7% in the assay on SW-620 colon; 23.8% with MCF7 breast; 55.1% in the assay on HCT-116 colon; 94.2% in the assay on HCC-2998 colon; 77% in the assay with KM12 colon.

For the compound `O=C(/C=C/C12c3ccccc3C(c3ccccc31)C1C(=O)N(c3ccccc3)C(=O)C12)c1ccccc1` (configuration not stated), the growth in the assay on SR leukemia is 14.2%; in the assay on RPMI-8226 leukemia it was 1% (active); in the assay with OVCAR-8 ovarian it was 27.4%; in the assay with OVCAR-5 ovarian it was -12.7% (active); in the assay with OVCAR-4 ovarian, 34.1%; in the assay with IGROV1 ovarian it was -24.5% (active). The growth in the assay on OVCAR-3 ovarian was -61.9% (active); in the assay on HS 578T breast, 20.7%; in the assay with NCI/ADR-RES ovarian, 14.2%; in the assay with T-47D breast it was 40.7%; in the assay with BT-549 breast it was -2.69% (active); in the assay with MDA-MB-435 melanoma it was -1.64% (active). Further, the growth is 1.65% (active) with SW-620 colon; 14.7% with MCF7 breast; -57.7% (active) with HCT-116 colon; -65% (active) in the assay on HCC-2998 colon; -41.3% (active) in the assay on KM12 colon.

As for `CCN(CC)CC(=O)Nc1cccc(C(=O)OC(C)C)c1`, the growth was 95.2% with SR leukemia; 105% in the assay with RPMI-8226 leukemia; 108% in the assay on OVCAR-8 ovarian; 104% in the assay with OVCAR-5 ovarian; 103% in the assay on OVCAR-4 ovarian; 101% with SK-OV-3 ovarian. The growth in the assay on IGROV1 ovarian is 104%; with NCI/ADR-RES ovarian, 97%; in the assay with T-47D breast, 92%; with BT-549 breast, 66%; in the assay on MDA-MB-435 melanoma, 102%; with SW-620 colon, 115%. Moreover, the growth is 103% with MCF7 breast, 72.8% in the assay on HCT-116 colon, 99.5% with HCC-2998 colon and 105% in the assay with KM12 colon.

Take `CCn1c(Sc2nnc(NC(C)=O)s2)nc2c1c(=O)n(C)c(=O)n2C`: the growth in the assay with SR leukemia is 98.1%; with RPMI-8226 leukemia, 118%; with OVCAR-8 ovarian, 99.7%; in the assay with OVCAR-5 ovarian, 90.3%; with OVCAR-4 ovarian, 101%; in the assay on IGROV1 ovarian, 98.2%. In addition, the growth was 93.1% in the assay on OVCAR-3 ovarian; 86.2% with HS 578T breast; 89.5% in the assay with NCI/ADR-RES ovarian; 93% in the assay on T-47D breast; 92.8% in the assay on BT-549 breast; 98.1% in the assay on MDA-MB-435 melanoma. Also, the growth in the assay with SW-620 colon was 96.1%; with MCF7 breast, 94.8%; with HCT-116 colon, 97%; in the assay with HCC-2998 colon, 92%; with KM12 colon it was 106%.
